Some test systems named below: SK-MEL-2 melanoma; EKVX NSCLC; SN12C renal; UO-31 renal; TK-10 renal; ACHN renal; CAKI-1 renal; A498 renal; CCRF-CEM leukemia; MOLT-4 leukemia; SR leukemia; RPMI-8226 leukemia; OVCAR-8 ovarian; OVCAR-5 ovarian; OVCAR-4 ovarian; SK-OV-3 ovarian; IGROV1 ovarian; OVCAR-3 ovarian; HS 578T breast; NCI/ADR-RES ovarian.
What all share (test): NCI-60 one-dose screen, 48 h (100 = growth as untreated, 0 = no growth, -100 = all killed)
Holding throughout (details): 10 µM unless noted

SMILES strings stand for the structures. Compounds without any hit were thinned out: in the full panel of roughly 83,000, 20% have a hit.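 Negative percent growth values reflect cell death: -40 means 40% of the cells present at the start died, and -100 means all died.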 Unmarked numbers belong to inactive results. Calls of active or inactive are those of the source. The calls were made as follows: active = growth percent below 10; inactive = the rest.

As to `ClCc1c(Cl)c(Cl)c(Cl)c(CCl)c1Cl`, the growth is 87.7% in the experiment on SK-MEL-2 melanoma; 101% with EKVX NSCLC; 41.5% with SN12C renal; -21.7% (active) in the experiment on UO-31 renal; -73.9% (active) in the experiment on TK-10 renal; 8.92% (active) in the experiment on ACHN renal. Besides, the growth in the experiment with CAKI-1 renal was -76.4% (active); in the experiment with A498 renal it was 89%; in the experiment with CCRF-CEM leukemia it was 3.24% (active); in the experiment on MOLT-4 leukemia, 13.3%; in the experiment with SR leukemia, 4.07% (active); in the experiment on RPMI-8226 leukemia it was 18.4%. The growth in the experiment on OVCAR-8 ovarian is 49.5%; in the experiment on OVCAR-5 ovarian, 118%; in the experiment with OVCAR-4 ovarian, -66.2% (active); in the experiment on SK-OV-3 ovarian it was 113%; with IGROV1 ovarian, 4.3% (active); in the experiment on OVCAR-3 ovarian it was -94.5% (active). In the experiment with HS 578T breast, the growth is 89.3%.
For the compound `CCCCCCCCN=C(NCCCCCCCC)SCc1cccc2ccccc12`, the growth with SK-MEL-2 melanoma was -89.8% (active); with EKVX NSCLC it was -66.4% (active); in the experiment with SN12C renal, -88.1% (active); in the experiment with UO-31 renal, -57.2% (active); with TK-10 renal, -94.8% (active); in the experiment on ACHN renal it was -91.8% (active). In addition, the growth was -84.9% (active) in the experiment on CAKI-1 renal; -80.4% (active) with A498 renal; -2.17% (active) in the experiment with CCRF-CEM leukemia; -11% (active) in the experiment on MOLT-4 leukemia; -34.6% (active) in the experiment with SR leukemia; -42.1% (active) in the experiment with RPMI-8226 leukemia. Also, the growth in the experiment with OVCAR-8 ovarian is -92.5% (active); in the experiment on OVCAR-5 ovarian it was -84.2% (active); in the experiment on OVCAR-4 ovarian, -91.7% (active); with SK-OV-3 ovarian, -96.3% (active); in the experiment on IGROV1 ovarian it was -55.5% (active); in the experiment with OVCAR-3 ovarian, -97.9% (active). For the same compound, the growth in the experiment with HS 578T breast was -55.3% (active).
Take `Oc1ccc(-c2nc3ccccc3s2)cc1CN(Cc1ccccn1)Cc1ccccn1`: the growth with SK-MEL-2 melanoma was 3.08% (active); with EKVX NSCLC, 5.39% (active); with SN12C renal, 20.3%; in the experiment with UO-31 renal, -31.8% (active); with TK-10 renal, 2.77% (active); in the experiment with ACHN renal it was 4.42% (active). Besides, the growth was -15.8% (active) in the experiment on CAKI-1 renal; 31.9% in the experiment with A498 renal; 6.5% (active) in the experiment on CCRF-CEM leukemia; 2.86% (active) in the experiment on MOLT-4 leukemia; 7.98% (active) in the experiment with SR leukemia; 13.2% with RPMI-8226 leukemia. Also, the growth was 9.43% (active) in the experiment on OVCAR-8 ovarian; 40.9% with OVCAR-5 ovarian; 18% in the experiment on OVCAR-4 ovarian; 7% (active) with SK-OV-3 ovarian; 15% in the experiment on IGROV1 ovarian; 26.2% with OVCAR-3 ovarian. Besides, the growth in the experiment on HS 578T breast is 41.6%; in the experiment on NCI/ADR-RES ovarian it was -37.2% (active).
`COc1cc(OC)c2sc(-c3ccc(-n4cncc4-c4ccc(OC)c(N)c4)cc3)nc2c1`: the growth in the experiment with SK-MEL-2 melanoma was 99.6%; with EKVX NSCLC, 64.5%; in the experiment with SN12C renal, 87%; in the experiment with UO-31 renal, 60.6%; in the experiment with TK-10 renal it was 82.8%; in the experiment on ACHN renal, 90.4%. Besides, the growth was 60.9% in the experiment with CAKI-1 renal; 77.8% with A498 renal; 59.2% with CCRF-CEM leukemia; 58.3% with MOLT-4 leukemia; 73.8% with SR leukemia; 51.8% in the experiment on RPMI-8226 leukemia. The growth in the experiment on OVCAR-8 ovarian is 84.3%; in the experiment on OVCAR-5 ovarian, 101%; in the experiment with OVCAR-4 ovarian, 78%; with SK-OV-3 ovarian, 123%; with IGROV1 ovarian, 98.2%; in the experiment with OVCAR-3 ovarian, 77.4%. Besides, the growth with HS 578T breast was 94.1%.
On to `COc1ccc(/C=C(\C#N)c2cc(OC)c(OC)c(OC)c2)cc1`, for which the growth in the experiment on SK-MEL-2 melanoma is 64.7%; with EKVX NSCLC, 54.7%; in the experiment with SN12C renal, 27.9%; with UO-31 renal it was 28.5%; with TK-10 renal it was 74.1%; in the experiment with ACHN renal it was 24.7%. Besides, the growth with CAKI-1 renal was 41.4%; in the experiment on A498 renal, 7.06% (active); in the experiment with CCRF-CEM leukemia, 14.9%; with MOLT-4 leukemia it was 8.39% (active); in the experiment on SR leukemia, 12.1%; in the experiment with RPMI-8226 leukemia it was 12.3%. For the same compound, the growth in the experiment on OVCAR-8 ovarian was 15.6%; in the experiment on OVCAR-5 ovarian it was 38.6%; with OVCAR-4 ovarian it was 35.4%; with SK-OV-3 ovarian, -6.74% (active); with IGROV1 ovarian, 17.9%; in the experiment with OVCAR-3 ovarian, -25.1% (active). Besides, the growth in the experiment with HS 578T breast is 36%; in the experiment on NCI/ADR-RES ovarian, 2.63% (active).
`CCCCCCCCCCCCCCCCCC(=O)OCCCCCCCCCCCCC`: the growth with SK-MEL-2 melanoma is 112%; in the experiment on EKVX NSCLC, 106%; in the experiment on SN12C renal, 111%; in the experiment on UO-31 renal, 95%; in the experiment on TK-10 renal, 122%; with ACHN renal, 104%. For the same compound, the growth is 103% in the experiment with CAKI-1 renal; 105% in the experiment with A498 renal; 73% in the experiment with CCRF-CEM leukemia; 113% in the experiment with MOLT-4 leukemia; 116% with SR leukemia; 95% with RPMI-8226 leukemia. Besides, the growth in the experiment on OVCAR-8 ovarian is 109%; in the experiment on OVCAR-5 ovarian, 113%; with OVCAR-4 ovarian it was 113%; with SK-OV-3 ovarian, 114%; with IGROV1 ovarian, 106%; in the experiment on OVCAR-3 ovarian it was 114%. Moreover, the growth in the experiment on HS 578T breast was 122%.
Consider `COc1cc(NCC(O)CN(CC(C)C)CC(C)C)c2ncccc2c1` (centres undefined), for which the growth in the experiment with SK-MEL-2 melanoma is 100%; in the experiment with EKVX NSCLC, 93.2%; with SN12C renal, 84.6%; in the experiment with UO-31 renal it was 88.6%; in the experiment on TK-10 renal it was 113%; in the experiment with ACHN renal, 87.6%. For the same compound, the growth with CAKI-1 renal is 99.2%; in the experiment on A498 renal, 70%; with CCRF-CEM leukemia, 57.8%; with MOLT-4 leukemia it was 74.9%; with SR leukemia, 50.6%; in the experiment on RPMI-8226 leukemia, 37.6%. For the same compound, the growth in the experiment with OVCAR-8 ovarian was 63.3%; with OVCAR-5 ovarian it was 101%; with OVCAR-4 ovarian, 19.5%; with SK-OV-3 ovarian it was 87.4%; in the experiment with IGROV1 ovarian it was 74.3%; with OVCAR-3 ovarian, 47.4%. Besides, in the experiment with HS 578T breast, the growth is 84.7%.
Take `C/C(=N\NC(=O)CSc1nc2ccccc2c(=O)n1CCc1ccc(S(N)(=O)=O)cc1)c1ccc(Br)cc1`: the growth with SK-MEL-2 melanoma is 80.4%; in the experiment with EKVX NSCLC it was 88.2%; in the experiment on SN12C renal, 92.2%; in the experiment on UO-31 renal it was 78.3%; with TK-10 renal, 106%; with ACHN renal, 93.6%. Besides, the growth with CAKI-1 renal is 79.8%; in the experiment on A498 renal, 97.5%; in the experiment with CCRF-CEM leukemia it was 76.7%; with MOLT-4 leukemia, 55.3%; with SR leukemia, 51.1%; with RPMI-8226 leukemia, 49.7%. The growth in the experiment with OVCAR-8 ovarian was 34.6%; in the experiment on OVCAR-5 ovarian, 111%; in the experiment on OVCAR-4 ovarian it was 71.3%; in the experiment on SK-OV-3 ovarian, 96.4%; with IGROV1 ovarian, 100%; in the experiment with OVCAR-3 ovarian it was 128%. Also, the growth in the experiment with HS 578T breast is 90.8%.

The values above are taken from PubChem BioAssay (NCI).
